Compound activity from PubChem BioAssay.
An excerpt weighted towards active compounds, which were near 2.4% of everything screened.
Cruzain Triton: cruzain (T. cruzi) inhibition with detergent. P25779. actives 0.43% (n = 200,000). Potency, µM, actives largely listed as inhibitors. purified cruzain, Z-FR-AMC fluorescence, 0.01% Triton; note: nearly all actives have a fitted effect of over 40% in size
Target sequence (P25779 123-467 limits assumed): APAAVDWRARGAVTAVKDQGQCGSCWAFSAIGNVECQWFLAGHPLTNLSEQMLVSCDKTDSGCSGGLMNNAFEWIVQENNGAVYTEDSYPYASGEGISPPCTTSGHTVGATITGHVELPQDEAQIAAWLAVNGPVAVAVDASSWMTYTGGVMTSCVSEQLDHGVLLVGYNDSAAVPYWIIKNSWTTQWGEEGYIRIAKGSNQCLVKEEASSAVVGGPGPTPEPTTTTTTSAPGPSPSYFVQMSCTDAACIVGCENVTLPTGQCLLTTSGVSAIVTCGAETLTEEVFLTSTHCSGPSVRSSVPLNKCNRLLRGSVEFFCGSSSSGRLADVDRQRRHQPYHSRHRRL
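Enzyme 1.5 nM, Z-FR-AMC 2 uM, NaOAc 100 mM pH 5.5, DTT 5 mM, Triton X-100 0.01%; 15 min RT compound preincubation; kinetic ex360/em450, 60 s delta.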
Cruzain noTriton: inhibitors of Trypanosoma cruzi cruzain without detergent; actives 2.3% (n = 200,000); purified cruzain, Z-FR-AMC fluorescence, no detergent; Potency, µM, usual class: inhibitors; note: nearly all actives have a fitted effect of over 40% in size
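Detergent-free condition (0.00005% Triton X-100) in acetate buffer pH 5.5 with DTT. 1.5 nM enzyme and compound were pre-mixed 15 min, then 2 uM Z-FR-AMC substrate added; reaction progress from fluorescence change between first and third reads (60 s).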
Each line names hits and unclear results; the compound was inactive in the other large screens. Calls come from the whole dose curve; as a rule, active = well fitted curve in the direction sought with a large enough effect; inconclusive = small, poorly fitted or top-dose-only effect, or another doubt; inactive = no such curve, though single readings can be large; an effect the other way counts as inactive or inconclusive.

Cc1ccc(NCc2cccn2-c2nnc(N3CCC(C(=O)NCc4ccc(OC(C)C)cc4)CC3)s2)cc1	none
N#C/C(=C/c1ccc(O)cc1)c1nc(-c2ccc(-c3ccccc3)cc2)cs1	none
O=C(Nc1ccc2nc(SCC(=O)N3CCc4ccccc43)sc2c1)c1cccc(Cl)c1	Cruzain noTriton inconclusive
Cc1ccc(NC(=O)/C(=C\c2ccc([N+](=O)[O-])cc2)NC(=O)c2ccccc2)cc1	none
CN(c1ccccc1)S(=O)(=O)c1ccc(NC(=O)c2cc(=O)c3ccccc3o2)cc1	none
Cc1ccccc1NC(=O)CSc1nc2nccnc2c(=O)n1CCc1c[nH]c2ccccc12	Cruzain noTriton inconclusive
O=S(=O)(Nc1nc2ccc(S(=O)(=O)N3CCCC3)cc2s1)c1ccc(F)cc1	Cruzain noTriton 16µM
CCc1ccc(C(=O)COC(=O)C(NC(=O)C2CCC(C)CC2)C(C)C)cc1 (stereo not drawn)	none
COc1ccc(N2C(=O)C(Cl)=C(N3CCN(Cc4ccccc4)CC3)C2=O)cc1	Cruzain Triton 17.8µM
C[C@@H](C(=O)Nc1ccc2ccccc2c1)[C@H]1C[C@]1(C)[C@H](NS(=O)(=O)c1ccc2ccccc2c1)c1ccccc1	Cruzain noTriton 10µM
O=C(c1cc(C(=O)NCc2ccccc2)c(=O)n(Cc2ccccc2)c1)c1cc(Cl)ccc1O	Cruzain noTriton inconclusive
O=C(CSc1ccc2ccccc2c1)Nc1nc2ccccc2[nH]1	Cruzain noTriton 16µM
CCOc1ccc(/C=C/c2nc(C#N)c(NC(C)CC)o2)cc1 (stereo not drawn)	none
COc1ccc(C(=O)N/N=C/c2sc3ccccc3c2O)cc1	none
O=C(Nc1nnc(COc2ccc(F)cc2)s1)c1cccs1	Cruzain noTriton 25µM
Cc1ccc2c(c1)c1c(c(=O)n(-c3ccccc3C)c(=O)n1Cc1cccc(F)c1)n2C	none
O=C(Nc1ccc(Cl)c(C(F)(F)F)c1)C(Cc1ccccc1)NS(=O)(=O)c1cccc2nsnc12 (stereo not drawn)	Cruzain noTriton 20µM
COc1ccc(C(=O)Nc2ccc3nc(SCC(=O)N4CCc5ccccc54)sc3c2)cc1	none
Cc1cc(C)cc(NS(=O)(=O)c2ccc3[nH]cc(C(=O)NCCc4ccccc4)c(=O)c3c2)c1	Cruzain noTriton inconclusive
Cc1ccccc1Cn1c(CCCNC(=O)C2CCCCC2)nc2ccccc21	none
CC(C)(C)C(=O)NCCCc1nc2ccccc2n1CCCOc1ccc(Cl)cc1	Cruzain noTriton inconclusive
Nc1c(C(=O)NCc2ccc(Cl)cc2)sc2nc(-c3ccc(F)cc3)ccc12	Cruzain Triton 13µM, Cruzain noTriton 10µM
C/C(=N\NC(N)=S)c1ccc(Cl)s1	Cruzain Triton 0.562µM, Cruzain noTriton 0.251µM
O=C(Nc1nc2ccccc2s1)c1cc(-c2ccccc2)nn1-c1ccccc1	Cruzain noTriton 10µM
CCCn1c(=O)c2ccccc2n2c(SCc3nc4ccccc4s3)nnc12	Cruzain noTriton 12.6µM
CC1=C(C(=O)OCC(C)C)C(c2ccc(F)cc2)NC(=O)N1 (stereo not drawn)	none
Cc1cc(C)n(-c2nc(C)nc(NCc3ccccc3)n2)n1	none
COc1ccc2c(c1)O[C@@H](c1ccc3c(c1)OCO3)[C@H](OC(=O)NS(=O)(=O)c1ccc(C)cc1)C2=O	none
Cc1c(CN(C)C(=O)c2cc(-c3ccccc3)nc3ccc(Br)cc23)cnn1C	Cruzain noTriton inconclusive
COC(=O)c1c(NC(=O)CSc2nnnn2-c2ccccc2)sc2c1CCC(C(C)(C)C)C2 (stereo not drawn)	Cruzain noTriton 6.3µM
O=C(CN1CCN(c2ccc(Cl)cc2)CC1)Nc1ccc(F)cc1F	none
COc1ccc(-c2noc(-c3ccc(N4CCC(C)CC4)c([N+](=O)[O-])c3)n2)cc1OC	Cruzain noTriton 20µM
O=C(CN(c1cccc(Br)c1)S(=O)(=O)c1ccccc1)N1CCc2ccccc2C1	none
CC1CN(C(=O)N2CCC(C(=O)NC3CCCCCC3)CC2)c2ccccc2O1 (stereo not drawn)	Cruzain noTriton 7.9µM
CC(/C=C/C(=O)NO)=C\[C@@H](C)C(=O)c1ccc(N(C)C)cc1	none
O=C(CSc1ccccc1)Nc1ccc(-c2nc3ccccc3[nH]2)cc1	Cruzain noTriton inconclusive
CCOC(=O)c1cc(-c2ccc(OC)cc2)n(CCC(=O)Nc2ccc(OC)cc2OC)c1C	Cruzain noTriton inconclusive
COc1cccc(-c2nc(-c3ccc(NC(=O)c4cccnc4)cc3)no2)c1	none
CC[C@@H](CO)NC(=O)[C@H]1C=C2c3cccc4c3c(cn4C)C[C@H]2N(C)C1	Cruzain noTriton inconclusive
O=C(NC(=S)Nn1cnc2c(cnn2-c2ccccc2)c1=O)c1ccc(Oc2ccccc2)cc1	Cruzain noTriton 25.1µM
Cn1c(C(=O)Nc2ccc3c(c2)OCO3)cc2sccc21	Cruzain noTriton 25µM
Cc1ccc2c(c1)-c1c(ssc1=S)C(C)(C)N2C(=O)c1ccco1	Cruzain noTriton 16µM
COc1cccc([C@@H]2Oc3ccc(Br)cc3C(=O)[C@H]2OC(=O)NS(=O)(=O)c2ccc(F)cc2)c1	none
COC(=O)C1(C(=O)OC)C[C@@H]2CON=C2[C@H]1c1ccccc1	none
O=C(Nc1ccc(N2CCOCC2)cc1)c1cccc(S(=O)(=O)N2CCC(Cc3ccccc3)CC2)c1	none
C=C(C)CN(CC)c1nc(N)c2c(N)nc3c(c2c1C#N)CC(=O)N3C12CC3CC(CC(C3)C1)C2	Cruzain noTriton 3.98µM
CC1(C)Cc2c(C#N)c(N3CCN(C(=O)c4ccccc4Cl)CC3)nc(-c3ccco3)c2CS1	Cruzain Triton 11.2µM, Cruzain noTriton inconclusive
C=CCn1c(-c2cccc(Cl)c2)n[nH]c1=S	none
CCOc1ccccc1Nc1ncnc2c1c(-c1ccccc1)cn2-c1ccc(OC)cc1	Cruzain noTriton 10µM
CCOC(=O)c1c(NC(=O)Nc2ccc(F)cc2)sc(C(=O)N(C)C)c1C	none
O=C(CSc1nc2c(oc3ccccc32)c(=O)[nH]1)Nc1cccc(Cl)c1	Cruzain noTriton 7.94µM
C#C[C@]1(OC(C)=O)CC[C@H]2[C@@H]3CCC4=CC(=O)CC[C@@H]4[C@H]3CC[C@@]21C	none
O=C(CSc1ccc(Cl)cc1)Nc1ccc(NC(=O)c2ccco2)cc1	Cruzain noTriton 10µM
CCc1ccc(S(=O)(=O)N(C(=O)Oc2ccccc2)c2ccc3oc(C)c(C(=O)OC)c3c2)cc1	Cruzain noTriton inconclusive
Cc1ccc(CNC(=O)c2c(Nc3ccccc3C)sc(C(=O)c3ccc(F)cc3)c2N)cc1	Cruzain noTriton inconclusive
CC(/C=C/c1ccc(OCc2ccccc2)cc1)=N\O	Cruzain noTriton inconclusive
O=C(Nc1ccc(F)cc1F)c1ccc(CN2CC(=O)N3CCCCC3C2=O)cc1 (stereo not drawn)	none
O=C(NCc1ccc(Cl)cc1)c1cc(-c2ccc(F)cc2)on1	Cruzain noTriton inconclusive
CC(C)(C)c1ccc(S(=O)(=O)/C=C\C#N)cc1	none
CC[C@H](C)N(C)C(=O)c1cc2ccccc2c(-c2ccccc2Cl)n1	Cruzain noTriton inconclusive
NCc1nnn(Cc2ccccc2)c1N	none
Cc1ccc(-c2nc3ccccc3n2C)o1	none
COc1cc(C(=O)Nc2ccc(NC(=O)c3ccc(Br)cc3)cc2)cc(OC)c1OC	none
Cc1ccc(-c2noc(CCC(=O)Nc3ccc(C)cn3)n2)cc1	Cruzain noTriton 25µM
O=C(CSCc1nc2ccccc2[nH]1)Nc1ccc2ccccc2c1	Cruzain noTriton inconclusive
Cc1cc(C)c(C#N)c(OCC(=O)c2ccccc2)n1	none
COCCn1c(=NC(=O)c2ccc(S(=O)(=O)N3CCc4ccccc4C3)cc2)sc2cc(OC)ccc21	Cruzain noTriton 4µM
COc1ccc(C2CC(c3ccccc3)=NN2C(=O)COC(=O)c2cc(S(=O)(=O)N3CCOCC3)ccc2Cl)cc1 (stereo not drawn)	Cruzain noTriton 13µM
Cc1cnc(CNc2ncncc2-c2c(C)noc2C)cn1	none
O=[N+]([O-])c1cc2c(c(CSc3nnc4ccccn34)c1)OCOC2	none
COC(=O)NC(CCc1ccccc1)C(C(=O)OC)C(=O)OC (stereo not drawn)	none
COC(=O)c1ccccc1NC(=O)C1CCCN(c2nnc(C)c3c(C)n(-c4ccccc4)nc23)C1 (stereo not drawn)	none
CCN(CC)CCn1c(-c2ccccc2)nc2c(NCc3ccccc3)nc(C)nc21	none
O=C1N/C(=N\N=C\c2ccc3ncccc3c2)SC1Cc1ccc(SC(F)F)cc1 (stereo not drawn)	Cruzain Triton 25.1µM, Cruzain noTriton 15.8µM
O=S(=O)(Nc1ccc(-c2nc3cccnc3s2)cc1)c1ccc(Cl)s1	Cruzain noTriton inconclusive
